# According to PubChem BioAssay (Tox21):
# “And” between values parts separate entries of the source, which are not always exact repeats. Equal entries are not always repeated. Records with an inconclusive call do not appear. Entries that show only a call come without a potency. The source holds several records for some structures; these can differ, active in one and inactive in another. The source made the active and inactive calls. Unless noted, calls come from the whole dose curve; as a rule, active = well fitted curve in the direction sought with a large enough effect in the repeat runs; inconclusive = weak or mixed curves; inactive = no such curve, though single readings can be large; an effect the other way counts as inactive or inconclusive.
# Legend:
# [1] = qHTS assay for small molecule agonists of the p53 signaling pathway (AID 651631; calls by dose curve; note: nearly all actives have a fitted effect of over 15% in size; note: potency is the fitted concentration of half-maximal effect)
# Outline: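 HCT-116 p53RE-bla reporter line, 16 h compound treatment at 37 °C, then fluorescence after 2 h with B/G FRET substrate.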
# [2] = qHTS assay for small molecules that induce genotoxicity in human embryonic kidney cells expressing luciferase-tagged ATAD5 (AID 651632); note: nearly all actives have a fitted effect of over 15% in size; note: potency is the fitted concentration of half-maximal effect
# Outline: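 Increased luciferase signal from ATAD5-tagged reporter cells indicates DNA-damage-driven ATAD5 induction. HEK293T cells are treated for 16 hr at 37C before detection with Amplite.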
# [3] = qHTS assay for small molecule agonists of the p53 signaling pathway - cell viability (AID 651633; calls by dose curve; note: nearly all actives have a fitted effect of over 30% in size; note: potency is the fitted concentration of half-maximal effect)
# Outline: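 p53RE-bla cells, seeded at 4,000 per well and rested 5 h at 37 C/5% CO2, received compounds in DMSO for 16 h at 37 C. CellTiter-Glo was then added, and luminescence was read after 30 min at room temperature to gauge cytotoxicity.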
# [4] = qHTS assay for small molecules that induce genotoxicity in human embryonic kidney cells expressing luciferase-tagged ATAD5 - cell viability (AID 651634; calls by dose curve; note: nearly all actives have a fitted effect of over 25% in size; note: potency is the fitted concentration of half-maximal effect)
# Outline: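 Cytotoxicity counterscreen in HEK293T cells bearing an ATAD5-luciferase reporter: live-cell protease activity measured by CellTiter-Fluor fluorescence after 15.5 hr compound exposure.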
# [5] = qHTS assay for small molecule disruptors of the mitochondrial membrane potential - cell viability (AID 720634; calls by dose curve;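 note: human HepG2 liver cancer cells; series mostly up to about 83 µM; nearly all actives have a fitted effect of over 20% in size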)
# Outline: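 After overnight attachment at 37 C, HepG2 cells received compound or DMSO vehicle for 1 hr. Viability is then taken from ATP-driven luminescence following a 30 min room-temperature CellTiter-Glo step.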
# [6] = qHTS assay for small molecule disruptors of the mitochondrial membrane potential (AID 720635); note: potency is the fitted concentration of half-maximal effect
# Outline: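 HepG2 cells (2,000/well) attached overnight at 37C, then took compound for 1 hr at 37C, 5% CO2. Mito-MPS dye was added for 30 min; fluorescence was read at 490/535 nm (monomers) and 540/590 nm (aggregates).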
# [7] = qHTS assay to test for compound auto fluorescence at 590 nm (red) in HepG2 cells (AID 720674)
# Outline: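 Rose Bengal sodium served as the red fluorophore standard. HepG2 monolayers (overnight attachment, MEM with 10% FBS) were exposed to test compounds for 1 hr at 37 C and read at Ex 540/Em 590 nm.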
# [8] = qHTS assay to test for compound auto fluorescence at 535 nm (green) in HepG2 cells (AID 720675)
# [9] = qHTS assay to test for compound auto fluorescence at 460 nm (blue) in HEK293 cells (AID 720678); note: potency is the fitted concentration of half-maximal effect
# Outline: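 HEK293, 2,000 cells/well, 10% dialyzed FBS; attach 4-5 hr 37C; pin compound or DMSO; o/n 37C/5% CO2; fluorescence 405/460 nm; triamterene-equivalent units.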
# [10] = qHTS assay to test for compound auto fluorescence at 590 nm (red) in HEK293 cells (AID 720679)
# Outline: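 Intensity at 540nm excitation and 590nm emission is reported as Rose Bengal sodium-equivalent autofluorescence. Measurements followed overnight exposure (37C, 5% CO2) of HEK293 cells, 2,000 per well, to 23 nL compound.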
# Tags give direction and shape of the fitted curve or compound fluorescence and quenching.
SMILES,Potency [1],Potency [2],Potency [3],Potency [4],Potency [5],Potency [6],outcome [7],outcome [8],Potency [9],outcome [10],"fluorescence, relative to Rose Bengal [7]","fluorescence, % of fluorescein control [8]","fluorescence, % of triamterene [9]","fluorescence, % of fluorescent control [10]"
CCN(CCO)CCCC(C)Nc1ccnc2cc(Cl)ccc12 (stereo unspecified),inactive,inactive,inactive,inactive,inactive,inactive,inactive,inactive,inactive,inactive,–,–,–,–
CCCC(C)C,inactive,inactive,inactive,inactive,inactive,inactive,inactive,inactive,inactive,–,–,–,–,–
Cc1c(Cn2ccnc2)c2ccccc2n1CCC(=O)O,inactive,inactive,inactive,inactive,inactive,inactive,inactive,inactive,inactive,inactive,–,–,–,–
FC(F)(F)C(F)(F)C(F)(F)C(F)(F)C(F)(F)C(F)(F)CCI,inactive,inactive,inactive,inactive,inactive,inactive,inactive,inactive,inactive,inactive,–,–,–,–
CC1(C)[C@H]2CC[C@]1(C)[C@H](O)C2,inactive,inactive,inactive,inactive,inactive,inactive,inactive,–,inactive,inactive,–,–,–,–
CCCOc1ccc2nc(NC(=O)OC)[nH]c2c1,0.298 µM (active),1.68 µM (active),inactive,0.15 µM (active),inactive,inactive,inactive,inactive,inactive,inactive,–,–,–,–
O=[N+]([O-])c1cc[n+]([O-])cc1,inactive,inactive,inactive,inactive,inactive,inactive,inactive,inactive,inactive,inactive,–,–,–,–
Cc1cc(CC(=O)O)c(C)n1-c1ccc(Cl)cc1,inactive,inactive,inactive,inactive,inactive,inactive,inactive,–,inactive,inactive,–,–,–,–
CCOC(=S)SSC(=S)OCC,inactive,inactive,inactive,inactive,inactive,inactive,inactive,inactive,inactive,–,–,–,–,–
O=C1[C@H](CC[C@H](O)c2ccc(F)cc2)[C@@H](c2ccc(O)cc2)N1c1ccc(F)cc1,inactive,inactive,inactive,inactive,inactive,23.7 µM (active),inactive,inactive,inactive,inactive,–,–,–,–
NCCCOCCOCCOCCCN,inactive,inactive,inactive,inactive,inactive,inactive,inactive,inactive,inactive,inactive,–,–,–,–
CC/C(=C\C(=N/O)C(N)=O)C(C)[N+](=O)[O-] (stereo unspecified),inactive,inactive,inactive,inactive,inactive,inactive,inactive,inactive,inactive,inactive,–,–,–,–
COc1ccc2[nH]c(S(=O)Cc3ncc(C)c(OC)c3C)nc2n1 (stereo unspecified),inactive,inactive,inactive,inactive,inactive,inactive,inactive,inactive,inactive,inactive,–,–,–,–
CC(C)(C)c1ccc(S)cc1,inactive,inactive,inactive,inactive,inactive,inactive,inactive,inactive,inactive,–,–,–,–,–
CCC(C)N(C)C(=O)c1cc2ccccc2c(-c2ccccc2Cl)n1 (stereo unspecified),inactive,inactive,inactive,inactive,inactive,inactive,inactive,inactive,inactive,inactive,–,–,–,–
O=S(=O)(O)c1ccc(O)c2ncccc12,inactive,inactive,inactive,inactive,inactive,inactive,inactive,inactive,inactive,inactive,–,–,–,–
CCCC[C@H]1CN(CC2CCOCC2)C(=O)OC12CCN(C1(C)CCN(C(=O)c3c(C)ncnc3C)CC1)CC2,inactive,inactive,inactive,inactive,inactive,inactive,inactive,inactive,inactive,inactive,–,–,–,–
O=C(O)Cc1sc(-c2ccccc2)nc1-c1ccc(Cl)cc1,inactive,inactive,inactive,inactive,inactive,24.8 µM (active) and 23.7 µM (active) and 26.6 µM (active),inactive,inactive,inactive,inactive,–,–,–,–
CCCCCCOC(=O)CCC,inactive,inactive,inactive,inactive,inactive,inactive,inactive,–,inactive,inactive,–,–,–,–
CC[C@]12CCCN3CCc4c(n(c5ccccc45)C(=O)C1)[C@@H]32,2.54 µM (active),inactive,inactive,inactive,inactive,inactive,–,–,–,–,-0.674% [at 18.6 µM] (inactive),0.0406% [at 18.6 µM] (inactive),0.0203% [at 18.6 µM] (inactive),0.0084% [at 18.6 µM] (inactive)
Cc1cccc(C(C)(C)C)c1O,inactive,inactive,inactive,inactive,inactive,inactive,inactive,inactive,inactive,–,–,–,–,–
C1CCC2OC2C1 (stereo unspecified),inactive,inactive,inactive,inactive,inactive,inactive,inactive,–,inactive,inactive,–,–,–,–

SMILES,Potency [1],Potency [2],Potency [3],Potency [4],Potency [5],Potency [6],outcome [7],outcome [8],Potency [9],outcome [10],"fluorescence, relative to Rose Bengal [7]","fluorescence, % of fluorescein control [8]","fluorescence, % of triamterene [9]","fluorescence, % of fluorescent control [10]"
CCCCCCCCCC(=O)OCC,inactive,inactive,inactive,inactive,inactive,inactive,inactive,–,inactive,inactive,–,–,–,–
COc1ccccc1OC(=O)Oc1ccccc1OC,inactive,inactive,inactive,inactive,inactive,inactive,inactive,inactive,inactive,inactive,–,–,–,–
O=c1c2ccccc2nnn1CCl,inactive,inactive,inactive,inactive,inactive,inactive,inactive,inactive,inactive,inactive,–,–,–,–
Nc1nc(CC(=O)O)cs1,inactive,inactive,inactive,inactive,inactive,inactive,inactive,inactive,inactive,inactive,–,–,–,–
CC(C)CCCC(C)CCO (stereo unspecified),inactive,inactive,inactive,inactive,inactive,inactive,inactive,inactive,inactive,inactive,–,–,–,–
OCC1CC2CC1C1CCC(CO)C21 (stereo unspecified),inactive,inactive,inactive,inactive,inactive,inactive,inactive,inactive,inactive,–,–,–,–,–
Cn1c(N)nc2nc[nH]c2c1=O,inactive,inactive,inactive,inactive,inactive,inactive,inactive,inactive,inactive,–,–,–,–,–
CCCCOC(O)CC (stereo unspecified),inactive,inactive,inactive,inactive,inactive,inactive,inactive,inactive,inactive,–,–,–,–,–
N=C(N=C(N)N)N1CCOCC1,inactive,inactive,inactive,inactive,inactive,inactive,–,–,–,–,0.372% [at 18.6 µM] (inactive),-0.084% [at 18.6 µM] (inactive),-0.223% [at 18.6 µM] (inactive),–
CC(=O)OC/C=C/c1ccccc1,inactive,inactive,inactive,inactive,inactive,inactive,inactive,inactive,inactive,inactive,–,–,–,–
CCCCCCCCN(C)C,inactive,inactive,inactive,inactive,inactive,inactive,inactive,inactive,inactive,–,–,–,–,–
CC(=O)O[C@H]1C[C@@H]2CC[C@@H]3[C@H](CC[C@@]4(C)[C@H]3C[C@H]([N+]3(C)CCCCC3)[C@@H]4OC(C)=O)[C@@]2(C)C[C@@H]1N1CCCCC1,inactive,inactive,inactive,inactive,inactive,inactive,inactive,inactive,inactive,inactive,–,–,–,–
CC(=O)CC(=O)c1ccccc1,inactive,inactive,inactive,inactive,inactive,inactive,inactive,inactive,inactive,inactive,–,–,–,–
CNS(=O)(=O)Cc1ccc2[nH]cc(CCN(C)C)c2c1,inactive,inactive,inactive,inactive,inactive,29.8 µM (active),inactive,inactive,inactive,inactive,–,–,–,–
Nc1nc(N)c(-c2ccccc2)s1,inactive,inactive,inactive,inactive,inactive,inactive,inactive,inactive,inactive,inactive,–,–,–,–
Oc1ccc(Sc2ccc(O)cc2)cc1,57.2 µM (active),inactive,inactive,inactive,inactive,18.1 µM (active),inactive,inactive,inactive,–,–,–,–,–
CN(C)C/C=C(/c1ccc(Br)cc1)c1cccnc1,inactive,inactive,inactive,inactive,inactive,–,inactive,inactive,–,inactive,–,–,–,–
CCC(=O)OC(C)(C)C1CC=C(C)CC1 (stereo unspecified),inactive,inactive,inactive,inactive,inactive,–,inactive,inactive,inactive,inactive,–,–,–,–
Nc1nc(N)c2nc(CNc3ccc(C(=O)N[C@@H](CCC(=O)O)C(=O)O)cc3)cnc2n1,inactive and 57.1 nM (active),inactive,inactive and 45.3 nM (active),inactive,inactive,–,inactive,inactive,inactive and 39.8 µM [fluorescent] (active),inactive,–,–,–,–
O=C(O)c1cccc(N(Cc2cccnc2)c2ccc(OC(F)F)c(OC(F)F)c2)c1,inactive,inactive,inactive,inactive,inactive,–,inactive,inactive,inactive,–,–,–,–,–
Cc1cc(NC(=O)C(=O)O)cc(C)c1Oc1ccc(O)c2c1CCC2,inactive,inactive,inactive,inactive,inactive,–,inactive,inactive,inactive,inactive,–,–,–,–
Cc1cccc(OCCOc2cccc(C)c2)c1,inactive,inactive,inactive,inactive,inactive,–,inactive,inactive,inactive,–,–,–,–,–
